# Measurements from the supplement of paper PMC12282887.
# ± gives the standard deviation of the averaged measurements.
# Tested on: E. coli BW25113 marRABp lux reporter
# Assay: promoter activity interaction Z-score (Lux/OD deviation from empty-vector control); higher = stronger promoter induction by the compound
# Protocol: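 E. coli BW25113 (wild type or ΔmarA/ΔsoxS/Δrob) carrying pTU175 luxCDABE promoter reporters was grown in LB in 384-well plates at 37°C with each of 94 compounds at 4 two-fold concentrations, in biological duplicates. Luminescence and OD600 were read every 30 min for 12 h and integrated as AUC over 8 h (0-8 h WT, 1-9 h mutants). Lux AUC was divided by OD AUC; the interaction score is the residual of a Huber robust fit of each promoter against the empty-vector control, then Z-transformed per promoter.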
# [1] = 2.6 µg/ml, genetic background: wild type
# [2] = 2.6 µg/ml, genetic background: ΔmarA
# [3] = 2.6 µg/ml, genetic background: Δrob
# [4] = 2.6 µg/ml, genetic background: ΔsoxS
smiles,measurement,setting,value
Cc1c(N)nc([C@H](CC(N)=O)NC[C@H](N)C(N)=O)nc1C(=O)N[C@H](C(=O)N[C@H](C)[C@@H](O)[C@H](C)C(=O)N[C@H](C(=O)NCCc1nc(-c2nc(C(=O)NCCC[S+](C)C)cs2)cs1)[C@@H](C)O)[C@@H](OC1OC(CO)C(O)C(O)C1OC1OC(CO)C(O)C(OC(N)=O)C1O)c1cnc[nH]1 (stereo not given in full) [Bleomycin],promoter activity interaction Z-score,"0.038 µg/ml, genetic background: wild type",-0.417 ± 0.23
same,promoter activity interaction Z-score,"0.038 µg/ml, genetic background: ΔmarA",-0.0394 ± 0.031
same,promoter activity interaction Z-score,"0.038 µg/ml, genetic background: Δrob",-0.132 ± 0.16
same,promoter activity interaction Z-score,"0.038 µg/ml, genetic background: ΔsoxS",0.0622 ± 0.095
same,promoter activity interaction Z-score,"0.076 µg/ml, genetic background: wild type",0.0986 ± 0.2
same,promoter activity interaction Z-score,"0.076 µg/ml, genetic background: ΔmarA",0.278 ± 0.39
same,promoter activity interaction Z-score,"0.076 µg/ml, genetic background: Δrob",0.331 ± 0.28
same,promoter activity interaction Z-score,"0.076 µg/ml, genetic background: ΔsoxS",0.321 ± 0.053
same,promoter activity interaction Z-score,"0.15 µg/ml, genetic background: wild type",0.24 ± 0.21
same,promoter activity interaction Z-score,"0.15 µg/ml, genetic background: ΔmarA",0.245 ± 0.13
same,promoter activity interaction Z-score,"0.15 µg/ml, genetic background: Δrob",0.652 ± 0.46
same,promoter activity interaction Z-score,"0.15 µg/ml, genetic background: ΔsoxS",0.457 ± 0.048
same,promoter activity interaction Z-score,"0.3 µg/ml, genetic background: wild type",2.68 ± 0.29
C[n+]1ccc(-c2cc[n+](C)cc2)cc1 [Paraquat],promoter activity interaction Z-score,"0.64 µg/ml, genetic background: wild type",0.0393 ± 0.059
same,promoter activity interaction Z-score,"0.64 µg/ml, genetic background: ΔmarA",0.259 ± 0.056
same,promoter activity interaction Z-score,"0.64 µg/ml, genetic background: Δrob",0.471 ± 0.061
same,promoter activity interaction Z-score,"0.64 µg/ml, genetic background: ΔsoxS",0.397 ± 0.44
same,promoter activity interaction Z-score,"1.3 µg/ml, genetic background: wild type",0.123 ± 0.012
same,promoter activity interaction Z-score,"1.3 µg/ml, genetic background: ΔmarA",0.332 ± 0.16
same,promoter activity interaction Z-score,"1.3 µg/ml, genetic background: Δrob",0.857 ± 0.029
same,promoter activity interaction Z-score,"1.3 µg/ml, genetic background: ΔsoxS",0.407 ± 0.47
same,promoter activity interaction Z-score,[1],0.508 ± 0.11
same,promoter activity interaction Z-score,[2],0.467 ± 0.19
same,promoter activity interaction Z-score,[3],1.16 ± 0.33
same,promoter activity interaction Z-score,[4],0.215 ± 0.34
same,promoter activity interaction Z-score,"5.1 µg/ml, genetic background: wild type",1.52 ± 0.99
same,promoter activity interaction Z-score,"5.1 µg/ml, genetic background: ΔmarA",1.25 ± 0.44
same,promoter activity interaction Z-score,"5.1 µg/ml, genetic background: Δrob",2.54 ± 0.066
same,promoter activity interaction Z-score,"5.1 µg/ml, genetic background: ΔsoxS",0.698 ± 0.45
CC(=O)N[C@H]1[C@@H](O[C@@H]2O[C@H](CC(O)[C@H]3O[C@@H](n4ccc(=O)[nH]c4=O)[C@H](O)[C@@H]3O)[C@H](O)[C@H](O)[C@H]2NC(=O)/C=C/CC(C)C)O[C@H](CO)[C@@H](N)[C@@H]1O (stereo not given in full) [Tunicamycin],promoter activity interaction Z-score,[1],-0.437 ± 0.048
same,promoter activity interaction Z-score,[2],-0.39 ± 0.54
same,promoter activity interaction Z-score,[3],-0.2 ± 0.15
same,promoter activity interaction Z-score,[4],-0.379 ± 0.38
same,promoter activity interaction Z-score,"5.3 µg/ml, genetic background: wild type",-0.455 ± 0.15
same,promoter activity interaction Z-score,"5.3 µg/ml, genetic background: ΔmarA",-0.634 ± 0.41
same,promoter activity interaction Z-score,"5.3 µg/ml, genetic background: Δrob",-0.284 ± 0.008
same,promoter activity interaction Z-score,"5.3 µg/ml, genetic background: ΔsoxS",-0.282 ± 0.18
same,promoter activity interaction Z-score,"10.6 µg/ml, genetic background: wild type",-0.326 ± 0.14
same,promoter activity interaction Z-score,"10.6 µg/ml, genetic background: ΔmarA",-0.464 ± 0.54
same,promoter activity interaction Z-score,"10.6 µg/ml, genetic background: Δrob",-0.127 ± 0.2
same,promoter activity interaction Z-score,"10.6 µg/ml, genetic background: ΔsoxS",-0.485 ± 0.34
same,promoter activity interaction Z-score,"21.1 µg/ml, genetic background: wild type",-0.471 ± 0.16
same,promoter activity interaction Z-score,"21.1 µg/ml, genetic background: ΔmarA",-0.634 ± 0.25
same,promoter activity interaction Z-score,"21.1 µg/ml, genetic background: Δrob",-0.663 ± 0.56
same,promoter activity interaction Z-score,"21.1 µg/ml, genetic background: ΔsoxS",-0.645 ± 0.46
